These results are taken from PubChem BioAssay (Tox21).

Assay [1] is described as follows: Caspase-3/7 induction in HepG2 cells by small molecules, qHTS assay (AID 1346978). Further: nearly all actives have a fitted effect of over 15% in size. Further: potency means the concentration at half of the fitted maximal effect. The method in brief: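 Caspase-3/7 induction was measured by Caspase-Glo 3/7 luminescence (30 min, room temperature) after a 17 hr compound exposure of wild-type HepG2 cells seeded at 2,000 per well and pre-incubated 5 hr.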
The nature of assay [2]: Caspase-3/7 induction in CHO-K1 cells by small molecules, qHTS cell viability counter screen (AID 1346979). Further: nearly all actives have a fitted effect of over 35% in size. Further: potency means the concentration at half of the fitted maximal effect. The method, boiled down: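 Wild-type CHO-K1 cells were seeded at 1,500 per well, rested 5hr at 37 C, then exposed to compounds in DMSO. After 16hr, CellTiter-Fluor reagent was added and fluorescence read 1hr later as the viability measure.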
The nature of assay [3]: Caspase-3/7 induction in CHO-K1 cells by small molecules, qHTS assay (AID 1346980). Further: nearly all actives have a fitted effect of over 15% in size. Further: potency means the concentration at half of the fitted maximal effect. The method in brief: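 Luminescent Caspase-Glo 3/7 read (30min, room temperature) quantified apoptosis induction. Cells were wild-type CHO-K1, treated with compound for 17hr at 37 C and 5% CO2.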
Assay [4] in a line: Caspase-3/7 induction in HepG2 cells by small molecules, qHTS cell viability counter screen (AID 1346981). Further: nearly all actives have a fitted effect of over 30% in size. Further: potency means the concentration at half of the fitted maximal effect. The method, boiled down: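 Cell viability is measured as a cytotoxicity counter screen alongside the Caspase-Glo 3/7 readout in identical wells. Wild-type HepG2 cells are treated with test compounds for 16 hr at 37 C before CellTiter-Fluor addition and a 1-hr incubation.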

The target in assay [5] is Nuclear receptor subfamily 1 group I member 2 (Homo sapiens) (UniProt O75469). The assay is described as follows: Human pregnane X receptor (PXR) small molecule agonists, qHTS assay (AID 1346982). Further: nearly all actives have a fitted effect of over 35% in size. Further: potency means the concentration at half of the fitted maximal effect. The method in brief:
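Cells: HepG2 stably carrying PXR-Luc. Medium held 5% charcoal-stripped FBS. Compounds in DMSO added after 5 hr plating, incubated 24 hr, then luminescence quantified with ONE-Glo.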

For assay [6], the target named is Nuclear receptor subfamily 1 group I member 2 (Rattus norvegicus) (UniProt Q9R1A7). The assay is described as follows: Rat pregnane X receptor (rPXR) activation by small molecules, qHTS assay (AID 1346983). Further: nearly all actives have a fitted effect of over 20% in size. As to conditions: rPXR luciferase reporter cells, One-Glo luminescence, 24 h; stronger effect = higher value. The method, boiled down:
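Luminescent readout (One-Glo luciferase, 30 min room temperature) followed 24 hr compound treatment at 37 C of rPXR cells plated 2,000 per well and preincubated 5hr; qHTS format with compounds delivered in DMSO.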

Assay [7] concerns the target Nuclear receptor subfamily 1 group I member 2 (Homo sapiens) (UniProt O75469). The assay is described as follows: CYP3A4 induction through human pregnane X receptor (PXR) by small molecules, qHTS assay (AID 1346984). Further: nearly all actives have a fitted effect of over 40% in size. The method, boiled down: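 Quantitative HTS in DPX-2 cells, i.e. HepG2 transfected with PXR response element and CYP3A4-promoter luciferase. Compounds in DMSO incubated 24hr at 37C; then P450-Glo CYP3A4 substrate, 3uM final, 3hr; One-Glo luminescence.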

The target is the same in assay [8]. The assay is described as follows: Human pregnane X receptor (PXR) activation by small molecules, qHTS assay (AID 1346985). Further: nearly all actives have a fitted effect of over 40% in size. The method, boiled down: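 DPX-2 cells (HepG2 co-transfected with a PXR response element and a CYP3A4-promoter luciferase construct) were seeded at 2,000 per well, rested 5 hr at 37C, then exposed to DMSO-dissolved compounds for 24 hr. Activation was read as luciferase luminescence.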

In assay [9] the target is Cytochrome P450 2D6 (Homo sapiens) (UniProt P10635). The assay is described as follows: Cytochrome P450 Family 2 Subfamily D Member 6 (CYP2D6) small molecule antagonists: luciferase reporter qHTS assay (AID 1671196). Further: nearly all actives have a fitted effect of over 50% in size. Further: potency means the concentration at half of the fitted maximal effect. The method in brief:
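Enzyme and proluciferin substrate were first combined with test chemical for 10 min at room temperature. Adding NADPH regeneration solution started a 1 h reaction, stopped with luciferin detection reagent and read by luminescence 20 min later.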

In assay [10] the target is Cytochrome P450 2C19 (Homo sapiens) (UniProt P33261). The assay is described as follows: Cytochrome P450 Family 2 Subfamily C Member 19 (CYP2C19) small molecule antagonists: luciferase reporter qHTS assay (AID 1671197). Further: nearly all actives have a fitted effect of over 65% in size. Further: potency means the concentration at half of the fitted maximal effect. The method in brief:
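P450-Glo CYP2C19 screening system; proluciferin substrate; DMSO compound stocks; 10 min RT preincubation; NADPH regeneration, 1 h at 37C; luciferin detection reagent, 20 min RT; luminescence as RLU.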

In assay [11] the target is Cytochrome P450 2C9 (Homo sapiens) (UniProt P11712). The assay is described as follows: Cytochrome P450 Family 2 Subfamily C Member 9 (CYP2C9) small molecule antagonists: luciferase reporter qHTS assay (AID 1671198). Further: nearly all actives have a fitted effect of over 50% in size. Further: potency means the concentration at half of the fitted maximal effect. The method in brief:
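Enzyme-substrate mix preincubated with compound 10 min at room temperature; reaction started with NADPH regeneration solution, 1 h 37C. Luminescent luciferin product read after 20 min detection reagent.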

Assay [12] addresses Cytochrome P450 1A2 (Homo sapiens) (UniProt P05177). The assay is described as follows: Cytochrome P450 Family 1 Subfamily A Member 2 (CYP1A2) small molecule antagonists: luciferase reporter qHTS assay (AID 1671199). Further: nearly all actives have a fitted effect of over 50% in size. Further: potency means the concentration at half of the fitted maximal effect. The method in brief: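 Compounds were incubated with CYP1A2 and a luminogenic proluciferin substrate for 10 min at room temperature before the reaction was started with NADPH regeneration solution. After 1 h, detection reagent was added and light output, proportional to CYP activity, was recorded.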

The target in assay [13] is Voltage-gated inwardly rectifying potassium channel KCNH2 (Homo sapiens) (UniProt Q12809). The assay is described as follows: Human Ether-a-go-go-Related Gene (hERG) channel small molecule antagonists: fluorescence cell-based qHTS assay (AID 1671200). Further: nearly all actives have a fitted effect of over 50% in size. Further: potency means the concentration at half of the fitted maximal effect. The method in brief:
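U2OS cells expressing the channel were plated at 1000 cells/well, incubated overnight at 37 C, then loaded with FluxOR II thallium-sensitive dye for 1 h at room temperature in the dark, with a further 10 min at room temperature before stimulation.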

In assay [14] the target is Cytochrome P450 3A4 (Homo sapiens) (UniProt P08684). The assay is described as follows: Cytochrome P450 Family 3 Subfamily A Member 4 (CYP3A4) small molecule antagonists: luciferase reporter qHTS assay (AID 1671201). Further: nearly all actives have a fitted effect of over 50% in size. Further: potency means the concentration at half of the fitted maximal effect. The method, boiled down: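 P450-Glo CYP3A4 system with proluciferin substrate; compounds preincubated 10 min RT with enzyme-substrate mix, then NADPH regeneration added for 1 h RT. Detection reagent 20 min, luminescence read as relative luminescence units.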
Cytochrome P450 3A4 (Homo sapiens), sequence (P08684 whole entry, looked up): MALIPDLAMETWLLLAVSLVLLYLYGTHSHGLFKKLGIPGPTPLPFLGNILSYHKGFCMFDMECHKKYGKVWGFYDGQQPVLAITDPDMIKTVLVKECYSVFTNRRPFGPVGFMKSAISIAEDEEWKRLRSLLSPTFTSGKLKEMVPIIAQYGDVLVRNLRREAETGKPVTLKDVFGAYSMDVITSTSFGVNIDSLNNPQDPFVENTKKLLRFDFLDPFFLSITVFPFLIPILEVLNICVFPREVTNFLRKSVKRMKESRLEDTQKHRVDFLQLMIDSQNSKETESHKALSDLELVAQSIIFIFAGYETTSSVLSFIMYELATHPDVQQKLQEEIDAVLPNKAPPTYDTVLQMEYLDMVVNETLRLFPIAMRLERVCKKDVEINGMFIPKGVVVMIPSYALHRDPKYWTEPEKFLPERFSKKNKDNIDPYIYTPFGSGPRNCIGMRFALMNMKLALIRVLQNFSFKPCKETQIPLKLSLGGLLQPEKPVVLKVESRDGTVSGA

Where “and” joins values, the source holds several entries; their conditions need not be identical. Equal values may be shown once. Records with an inconclusive call do not appear. More than one record can exist for a structure, and the calls need not agree. Calls of active or inactive are those of the source. The call rests on the fitted dose curve; in most records, active means well fitted curve in the direction sought with a large enough effect in the repeat runs; inconclusive means weak or mixed curves; inactive means no such curve, though single readings can be large; an effect the other way counts as inactive or inconclusive.
On the % scale 0 is the no-effect control and ±100 the full control effect.

Nuclear receptor subfamily 1 group I member 2 (Rattus norvegicus), sequence (Q9R1A7 whole entry, looked up): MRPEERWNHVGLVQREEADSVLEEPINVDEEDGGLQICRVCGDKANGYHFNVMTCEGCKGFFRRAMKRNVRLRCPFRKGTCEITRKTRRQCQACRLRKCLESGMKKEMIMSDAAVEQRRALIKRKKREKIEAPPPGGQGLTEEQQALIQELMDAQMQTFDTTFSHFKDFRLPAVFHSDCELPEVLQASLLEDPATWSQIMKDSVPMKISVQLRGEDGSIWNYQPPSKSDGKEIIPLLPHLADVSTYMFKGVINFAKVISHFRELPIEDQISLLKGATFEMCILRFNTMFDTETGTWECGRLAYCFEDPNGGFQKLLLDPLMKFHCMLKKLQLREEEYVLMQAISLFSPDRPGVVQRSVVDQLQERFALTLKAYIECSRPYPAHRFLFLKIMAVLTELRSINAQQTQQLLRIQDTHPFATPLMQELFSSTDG
Cytochrome P450 2D6 (Homo sapiens), sequence (P10635 whole entry, looked up): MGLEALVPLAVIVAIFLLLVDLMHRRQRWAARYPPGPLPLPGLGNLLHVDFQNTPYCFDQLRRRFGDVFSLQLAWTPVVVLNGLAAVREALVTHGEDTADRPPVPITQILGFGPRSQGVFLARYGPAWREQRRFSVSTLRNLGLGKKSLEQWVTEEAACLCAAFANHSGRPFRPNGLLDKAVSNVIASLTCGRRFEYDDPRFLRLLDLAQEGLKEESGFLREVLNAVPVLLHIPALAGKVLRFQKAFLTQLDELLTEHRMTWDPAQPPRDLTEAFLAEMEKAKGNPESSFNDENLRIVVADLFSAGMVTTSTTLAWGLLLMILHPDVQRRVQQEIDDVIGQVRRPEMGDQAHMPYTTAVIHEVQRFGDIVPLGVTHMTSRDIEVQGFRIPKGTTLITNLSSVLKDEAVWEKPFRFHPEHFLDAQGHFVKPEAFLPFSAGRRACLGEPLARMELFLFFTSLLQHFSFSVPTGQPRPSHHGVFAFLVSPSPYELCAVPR
Cytochrome P450 2C9 (Homo sapiens), sequence (P11712 whole entry, looked up): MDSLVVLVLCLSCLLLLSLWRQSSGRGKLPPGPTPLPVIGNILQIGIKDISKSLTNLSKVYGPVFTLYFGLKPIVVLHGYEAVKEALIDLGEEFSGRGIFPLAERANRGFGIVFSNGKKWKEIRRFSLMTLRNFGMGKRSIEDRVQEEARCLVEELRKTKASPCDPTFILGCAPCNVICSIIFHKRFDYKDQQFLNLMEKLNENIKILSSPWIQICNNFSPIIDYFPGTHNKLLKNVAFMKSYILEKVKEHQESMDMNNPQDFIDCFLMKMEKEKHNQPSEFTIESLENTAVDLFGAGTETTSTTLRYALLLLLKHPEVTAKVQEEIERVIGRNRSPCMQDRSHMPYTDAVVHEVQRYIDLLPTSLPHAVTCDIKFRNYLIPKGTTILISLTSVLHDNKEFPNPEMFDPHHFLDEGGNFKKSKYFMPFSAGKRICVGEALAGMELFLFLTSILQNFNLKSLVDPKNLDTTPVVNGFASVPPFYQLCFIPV
Cytochrome P450 1A2 (Homo sapiens), sequence (P05177 whole entry, looked up): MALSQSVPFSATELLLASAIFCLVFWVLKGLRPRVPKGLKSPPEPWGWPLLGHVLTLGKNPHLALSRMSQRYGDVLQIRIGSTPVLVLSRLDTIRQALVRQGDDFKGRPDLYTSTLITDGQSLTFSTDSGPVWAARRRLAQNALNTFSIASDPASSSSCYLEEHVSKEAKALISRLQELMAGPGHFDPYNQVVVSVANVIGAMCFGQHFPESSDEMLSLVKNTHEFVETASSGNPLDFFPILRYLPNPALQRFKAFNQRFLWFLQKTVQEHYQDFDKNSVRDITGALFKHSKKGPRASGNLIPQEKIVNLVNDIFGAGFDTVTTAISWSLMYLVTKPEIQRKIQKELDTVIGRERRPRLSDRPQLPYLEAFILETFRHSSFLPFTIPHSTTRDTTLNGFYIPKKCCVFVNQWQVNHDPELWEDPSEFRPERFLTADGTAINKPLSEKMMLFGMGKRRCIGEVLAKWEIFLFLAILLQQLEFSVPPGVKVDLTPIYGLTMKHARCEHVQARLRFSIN
Cytochrome P450 2C19 (Homo sapiens), sequence (P33261 whole entry, looked up): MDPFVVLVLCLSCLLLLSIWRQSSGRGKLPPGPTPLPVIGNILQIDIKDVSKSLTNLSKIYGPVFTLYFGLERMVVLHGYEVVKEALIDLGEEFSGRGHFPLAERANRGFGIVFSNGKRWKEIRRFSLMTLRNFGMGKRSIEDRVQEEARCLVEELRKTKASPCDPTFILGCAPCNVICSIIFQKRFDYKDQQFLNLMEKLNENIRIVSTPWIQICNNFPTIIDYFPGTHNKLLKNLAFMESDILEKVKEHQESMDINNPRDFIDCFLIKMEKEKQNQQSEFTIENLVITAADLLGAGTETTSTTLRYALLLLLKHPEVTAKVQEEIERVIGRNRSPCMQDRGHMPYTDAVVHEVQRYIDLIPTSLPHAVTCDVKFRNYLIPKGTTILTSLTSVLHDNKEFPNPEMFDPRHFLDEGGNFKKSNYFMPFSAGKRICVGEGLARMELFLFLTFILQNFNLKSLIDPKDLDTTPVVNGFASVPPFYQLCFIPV
Nuclear receptor subfamily 1 group I member 2 (Homo sapiens), sequence (O75469 whole entry, looked up): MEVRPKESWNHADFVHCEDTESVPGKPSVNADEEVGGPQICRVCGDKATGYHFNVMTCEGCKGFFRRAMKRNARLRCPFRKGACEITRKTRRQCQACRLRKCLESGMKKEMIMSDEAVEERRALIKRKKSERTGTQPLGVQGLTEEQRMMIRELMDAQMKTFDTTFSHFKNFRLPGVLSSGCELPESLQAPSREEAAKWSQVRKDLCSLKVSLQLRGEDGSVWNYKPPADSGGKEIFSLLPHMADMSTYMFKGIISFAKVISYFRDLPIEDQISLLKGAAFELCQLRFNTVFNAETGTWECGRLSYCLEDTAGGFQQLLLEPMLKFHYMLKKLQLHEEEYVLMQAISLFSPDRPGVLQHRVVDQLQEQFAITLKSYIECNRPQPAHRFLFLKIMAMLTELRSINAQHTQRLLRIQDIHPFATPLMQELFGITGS
Voltage-gated inwardly rectifying potassium channel KCNH2 (Homo sapiens), sequence (Q12809 whole entry, looked up): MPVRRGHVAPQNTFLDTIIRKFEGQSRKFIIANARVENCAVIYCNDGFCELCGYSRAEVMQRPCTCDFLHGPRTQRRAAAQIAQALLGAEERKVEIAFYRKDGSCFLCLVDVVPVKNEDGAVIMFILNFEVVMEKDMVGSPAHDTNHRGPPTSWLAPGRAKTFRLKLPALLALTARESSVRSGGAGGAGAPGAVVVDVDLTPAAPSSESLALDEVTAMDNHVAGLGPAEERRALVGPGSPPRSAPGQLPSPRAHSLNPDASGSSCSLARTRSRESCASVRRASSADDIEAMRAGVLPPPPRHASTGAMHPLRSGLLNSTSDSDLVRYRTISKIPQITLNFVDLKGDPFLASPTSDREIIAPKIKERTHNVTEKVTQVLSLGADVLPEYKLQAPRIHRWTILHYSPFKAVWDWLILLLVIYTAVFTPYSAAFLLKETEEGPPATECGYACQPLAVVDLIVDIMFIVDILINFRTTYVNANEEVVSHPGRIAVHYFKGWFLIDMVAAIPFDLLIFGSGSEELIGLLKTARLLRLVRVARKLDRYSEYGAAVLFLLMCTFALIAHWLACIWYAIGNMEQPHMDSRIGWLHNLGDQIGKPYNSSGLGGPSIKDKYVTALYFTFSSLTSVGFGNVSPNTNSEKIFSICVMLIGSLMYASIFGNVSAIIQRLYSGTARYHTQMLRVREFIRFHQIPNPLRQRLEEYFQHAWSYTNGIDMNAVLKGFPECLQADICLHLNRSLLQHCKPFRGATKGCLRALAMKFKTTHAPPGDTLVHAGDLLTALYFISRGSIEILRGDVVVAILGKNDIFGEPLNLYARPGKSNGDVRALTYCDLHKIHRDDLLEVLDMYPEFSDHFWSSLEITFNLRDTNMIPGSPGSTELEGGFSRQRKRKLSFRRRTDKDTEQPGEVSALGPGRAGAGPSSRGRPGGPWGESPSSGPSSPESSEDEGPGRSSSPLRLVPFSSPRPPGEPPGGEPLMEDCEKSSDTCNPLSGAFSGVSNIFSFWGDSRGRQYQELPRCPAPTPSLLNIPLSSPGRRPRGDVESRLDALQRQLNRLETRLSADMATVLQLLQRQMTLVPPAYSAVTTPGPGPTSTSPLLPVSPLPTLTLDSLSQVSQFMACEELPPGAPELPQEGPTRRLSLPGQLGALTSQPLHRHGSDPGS

On to `O=C1NCC2(CCN(CCc3ccccc3)CC2)O1`, for which the Potency result in assay [1], in assay [2], in assay [3], in assay [4], in assay [5] and in [7] was “inactive” each time. The Potency result in assay [8], in assay [10], in assay [11], in assay [12], in assay [13] and in assay [14] was “inactive” in each case. Further, in assay [6], the max activation is -2.2% (inactive). Also, the Potency in assay [9] is 13.8 µM (active).

Consider `CCN(CC)C(=O)Nc1ccc(OCC(O)CNC(C)(C)C)c(C(C)=O)c1` (configuration not stated), for which the Potency entry in [1], in assay [2], in assay [3], in assay [4], in assay [5] and in assay [7] was “inactive” throughout. Further, the Potency entry in [8], in [10], in [11], in [12], in assay [13] and in assay [14] was “inactive” throughout. Besides, the max activation in [6] was 1.62% (inactive).

Regarding `CCCCOCCOC(=O)c1ccccc1C(=O)OCCOCCCC`, the Potency result in [1], in [2], in [3], in [4] and in [13] was “inactive” throughout. In addition, the Potency in [5] is 59.8 µM (active) and inactive; in assay [9], 31 µM (active) and 25.2 µM (active); in assay [10], 3.48 µM (active) and 1.78 µM (active); in [11] it was 6.95 µM (active) and 7.1 µM (active); in [12], 19.6 µM (active) and 15.9 µM (active); in assay [14], 12.4 µM (active) and 17.8 µM (active).

For `COc1ccc(CCN2CCC(Nc3nc4ccccc4n3Cc3ccc(F)cc3)CC2)cc1`, the Potency is 7.86 µM (active) in assay [1]; 7.86 µM (active) and 23.7 µM (active) in assay [2]; 11.1 µM (active) in [3]; 8.82 µM (active) and 29.8 µM (active) in [4].

Regarding `CCCCCCCCCCCCCC[P+](CCCC)(CCCC)CCCC`, the Potency in assay [1] is 48.6 µM (active); in assay [2], 2.42 µM (active) and 7.7 µM (active); in assay [4] it was 54.2 µM (active); in [5] it was 2.16 µM (active) and 6.86 µM (active); in assay [9], 223 nM (active) and 399 nM (active); in assay [10], 56.1 µM (active) and 39.9 µM (active). For the same compound, the Potency in assay [11] was 28.1 µM (active) and 50.2 µM (active); in assay [12], 70.6 µM (active) and 79.6 µM (active); in assay [13] it was 194 nM (active) and 275 nM (active). The Potency entry in assay [3] and in assay [14] was “inactive” throughout.

In the case of `CCOc1ccccc1C(N)=O`, the Potency entry in assay [1], in assay [2], in assay [3], in [4], in assay [5] and in assay [7] was “inactive” throughout. Besides, the Potency result in assay [8], in assay [9], in assay [11], in [13] and in [14] was “inactive” in each case. Further, in assay [6], the max activation was -0.87% (inactive). The Potency in assay [10] is 20 µM (active) and inactive; in [12], 31.8 µM (active) and 17.4 µM (active).

In the case of `OCCOCCN1CCN(C(c2ccccc2)c2ccc(Cl)cc2)CC1` (configuration not stated), the Potency in [1] is 53.8 µM (active) and inactive; in assay [2] it was 53.8 µM (active) and inactive; in [4], 21.4 µM (active) and inactive. Moreover, the Potency result in [3] is “inactive”.

Regarding `Cc1cc(C(C)(C)C)c(O)c(C(C)(C)C)c1`, the Potency entry in [1], in assay [2], in assay [3], in [4], in assay [5] and in [9] was “inactive” in each case. Also, the Potency entry in assay [10], in [12], in assay [13] and in assay [14] was “inactive” throughout. In addition, the Potency in [11] was 35.7 µM (active) and inactive.
